# Laboratory results taken from the supplement of paper PMC8728848.
# The entries come from a sample that favours the strongest signals as a whole.
# B1: Pbx1 (Cryptococcus neoformans) (protein)
# chain: ATTKCLVSGDQDSINNALALGGEGTTVTLCPGSVHRLNSSIIFTAPSQTLTTLGNPKDRNRAMLVVDGEDLACAIRADCKQCSHAMIRSLVIDGNRPQLLRIPKGDALIEVGNAESQTVRDCKLYEPRGWSALHFREGDERQCRFGHIVDNEIGPCGEEWDDEYDSMDETKPLWGNPRADGISLACKDSIVERNVVYDATDGAIVLFGSAGSTVKNNHVYARTRVILGGINLVDYEPWDGDYTNVKVHHNHLYALGRYFKVGIVIGPASWSDDTESVVHSASVTDNEFSGGYWGYGIVVASAKNFEVLRNKVIWDGEQGVARFSGVPGSRCPKAPENGKPTAFLINRGSAKGIFQDDFVNGEVQHIICLNPDQDPPYKPWRFRDSPEAIAAKQAENPTANSAFDSRIAEALVSYQMSLLNSMDAMTQKVEHLTNPIVDDALPFVHEHERAEADKKARQEASRKEKESGNKDVDMLNVKVEELEKSGRRLKKALDGLKSDFEGLSGRLKKSADENKPIIETIFVTSQNLLLGATSQQN
# Legend:
# Experiment in all cases: glycan array binding signal (z-score within array); higher = stronger binding
# Settings in all cases: glycan notation: IUPAC condensed, linker removed
# GlcNAc(b1-3)Gal = target: GlcNAc(b1-3)Gal
# In short: (§1)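 The binding signal is a Z-score computed within each array. Data were drawn from 3228 arrays in the Consortium for Functional Glycomics database, restricted to those with a known protein sequence. Scores were averaged over arrays of the same protein sequence at different concentrations or buffers, and over linkers, and negative values can be taken as non-binding.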
# [1] = target: GlcNAc(b1-3)[GlcNAc(b1-6)]GalNAc
# In short: as §1
# [2] = target: GlcNAc(b1-4)GlcNAc(b1-4)GlcNAc
# In short: as §1
# [3] = target: GlcNAc(b1-4)GlcNAc(b1-4)GlcNAc(b1-4)GlcNAc(b1-4)GlcNAc
# In short: as §1
# [4] = target: GlcNAc(b1-6)Gal(b1-4)GlcNAc
# In short: as §1
# GlcNAc(b1-6)GalNAc = target: GlcNAc(b1-6)GalNAc
# In short: as §1
# MurNAc(b1-4)GlcNAc = target: MurNAc(b1-4)GlcNAc
# In short: as §1
# [5] = target: Neu5Ac(a2-3)Gal(b1-3)GlcNAc(b1-2)Man(a1-3)[Neu5Ac(a2-3)Gal(b1-3)GlcNAc(b1-2)Man(a1-6)]Man(b1-4)GlcNAc(b1-4)GlcNAc
# In short: as §1
# [6] = target: Neu5Ac(a2-3)Gal(b1-3)GlcNAc6S
# In short: as §1
# [7] = target: Neu5Ac(a2-3)Gal(b1-3)]Neu5Ac(a2-3)Gal(b1-4)]GlcNAc
# In short: as §1
# [8] = target: Neu5Ac(a2-3)Gal(b1-4)[Fuc(a1-3)]GlcNAc(b1-3)Gal(b1-4)GlcNAc
# In short: as §1
# [9] = target: Neu5Ac(a2-3)Gal(b1-4)[Fuc(a1-3)]GlcNAc(b1-6)[Gal(b1-3)]GalNAc
# In short: as §1
# [10] = target: Neu5Ac(a2-3)Gal(b1-4)[Fuc(a1-3)]GlcNAc(b1-6)[Neu5Ac(a2-3)Gal(b1-3)]GalNAc
# In short: as §1
# [11] = target: Neu5Ac(a2-6)Gal(b1-4)GlcNAc(b1-2)[Neu5Ac(a2-6)Gal(b1-4)GlcNAc(b1-4)]Man(a1-3)[GlcNAc(b1-4)][Neu5Ac(a2-6)Gal(b1-4)GlcNAc(b1-2)[Neu5Ac(a2-6)Gal(b1-4)GlcNAc(b1-6)]Man(a1-6)]Man(b1-4)GlcNAc(b1-4)GlcNAc
# In short: as §1
# [12] = target: Neu5Ac(a2-6)Gal(b1-4)GlcNAc(b1-2)[Neu5Ac(a2-6)Gal(b1-4)GlcNAc(b1-6)]Man(a1-6)[Neu5Ac(a2-6)Gal(b1-4)GlcNAc(b1-2)Man(a1-3)][GlcNAc(b1-4)]Man(b1-4)GlcNAc(b1-4)GlcNAc
# In short: as §1
# Neu5Ac(b2-6)GalNAc = target: Neu5Ac(b2-6)GalNAc
# In short: as §1
# [13] = target: Neu5Gc(a2-3)Gal(b1-3)GlcNAc
# In short: as §1
# [14] = target: Neu5Gc(a2-8)Neu5Ac(a2-3)Gal(b1-4)GlcNAc
# In short: as §1
binder,measurement,setting,value
B1,glycan array binding signal (z-score),GlcNAc(b1-3)Gal,-0.639
same,glycan array binding signal (z-score),[1],-0.235
same,glycan array binding signal (z-score),[2],-0.565
same,glycan array binding signal (z-score),[3],-0.631
same,glycan array binding signal (z-score),[4],-0.045
same,glycan array binding signal (z-score),GlcNAc(b1-6)GalNAc,-0.262
same,glycan array binding signal (z-score),MurNAc(b1-4)GlcNAc,5.14
same,glycan array binding signal (z-score),[5],0.345
same,glycan array binding signal (z-score),[6],-0.618
same,glycan array binding signal (z-score),[7],-1.05
same,glycan array binding signal (z-score),[8],0.071
same,glycan array binding signal (z-score),[9],3.7
same,glycan array binding signal (z-score),[10],0.371
same,glycan array binding signal (z-score),[11],2.36
same,glycan array binding signal (z-score),[12],-0.36
same,glycan array binding signal (z-score),Neu5Ac(b2-6)GalNAc,-0.769
same,glycan array binding signal (z-score),[13],-0.531
same,glycan array binding signal (z-score),[14],-0.771
